Experimental data taken from PubChem BioAssay (NCATS).
Results filed as inconclusive are left out. Unmarked numbers belong to inactive results. The call rests on the fitted dose curve; in most records, active means well fitted inhibition curve with a large enough effect; inconclusive means small, poorly fitted or top-dose-only effect; inactive means no such curve, though single readings can be large or run the other way.

The compounds below were run against Retinaldehyde dehydrogenase 3 (Homo sapiens) (UniProt P47895) (assay: qHTS for Inhibitors of the Aldehyde Dehydrogenase Family (ALDH1A3) Primary screen (AID 2061315;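 further: plate controls were DMSO vehicle for no effect and reference inhibitor for full effect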)). Settings: ALDH inhibition qHTS; series mostly up to 56 µM; activity change, negative = inhibition: at the top concentration.

Point of comparison: `COc1ccc(C2Nc3ccccc3C(=O)N2Cc2ccco2)cc1COc1c(C)cc(NC(C)=O)cc1C` (stereo not given), “activity change, negative = inhibition” value -6.79%. Against it:
- Cc1ccc(OCCn2c(CCNC(=O)c3ccncc3)nc3ccccc32)cc1 — higher, -4.79%
- O=C(Cc1ccccc1)Nc1sc2c(c1C(=O)Nc1ccc(Cl)cc1)CCOC2 — higher, -0.605%
- Cc1cc(C)nc(NC(=S)N2CCN(c3ccccc3C#N)CC2)c1 — higher, 11.1%
- Cc1nc(N2CCOCC2)c2nc(-c3ccccc3)n(CCN3CCCC3)c2n1 — lower, -7.52%
- COc1cc(OC)cc(-c2ccc3c(-c4ccc(F)cc4)[nH]nc3n2)c1 — higher, -0.098%
- CC[C@@H]1C[C@]1(NC(=O)[C@@H]1C[C@@H]2CN1C(=O)[C@H](C(C)(C)C)NC(=O)OCC(C)(C)CCCCc1cccc3c1CN(C3)C(=O)O2)C(=O)NS(=O)(=O)C1CC1 — higher, -2%
- Fc1ccc(-c2nc(CCCCSc3nnc(-c4cccc5ccccc45)o3)no2)cc1 — higher, 5%
- O=C(Nc1cc(F)cc(F)c1)Nc1nnc(-c2ccncc2)s1 — higher, 0.13%
- O=C1c2ccccc2NC(c2ccccc2O)N1Cc1ccccc1 (stereo not given) — lower, -17.8%
- O=c1c2ccc(F)cc2nc2sc(Nc3ccc4c(c3)CCC4)nn12 — higher, -0.822%
- Cc1cc(C)n2ncc(C(=O)Nc3ccc(C#N)cc3)c2n1 — higher, -3.58%
- CCCn1c(C)nc2c(Nc3ccccc3)nc(C)nc21 — higher, -0.769%
- Cn1nnnc1Sc1ncnc2scc(-c3cccs3)c12 — higher, 3.18%
- Cc1ccc(Cl)cc1NS(=O)(=O)c1cc2c(cc1Cl)CCC(=O)N2 — higher, 1.74%
- COc1ccc(C(=O)NCC(=O)OC(C(=O)Nc2cc(C(F)(F)F)ccc2Cl)c2ccccc2)cc1OC (stereo not given) — higher, 10.8%
- COc1ccc([S+](=O)([O-])Nc2ccc(-c3nc4ccccc4[nH]3)cc2)cc1OC — higher, 10.5%
- Cc1ccccc1C(=O)N1CCc2cc(-c3ccnc(NC(=O)Cc4ccccc4)n3)ccc21 — higher, 9.65%
- COc1cc2nc(N3CCN(C)CC3)nc(NCCN(C)C)c2cc1OC — lower, -8.88%
- N#Cc1no[n+]([O-])c1-c1ccccc1 — higher, -2.51%
- CCCn1c(-c2ccc(F)cc2)nc2c(NCCCN(CC)CC)nc(C)nc21 — higher, 1.46%
- Cc1ccccc1S(=O)(=O)Nc1cnccc1C(=O)Nc1nc(-c2ccccc2)cs1 — higher, 13.4%
- NC(=O)C1CCN(c2nc(-c3ccc(OCc4ccccc4)cc3)cs2)CC1 — higher, 4.66%
- CN(C)C(=O)C1CCN(c2nc(-c3ccc(Br)cc3)cs2)CC1 — higher, 5.39%
- COc1ccc(CN(Cc2ccccc2)C(=O)c2ccccc2)cc1COc1ccc(NC(C)=O)cc1 — higher, 1.13%
- CCOc1ccc(CCNC(=O)c2cnon2)cc1OCC — higher, 0.959%
- c1cc(NC2CCNCC2)nc(-c2cnc3ccccn23)c1 — lower, -24.3%
- O=C(Nc1ccc(Cl)cc1)Nc1nnc(-c2ccncc2)s1 — higher, 5.59%
- Cc1nnc(-c2cnn(C)c2N)o1 — lower, -11.7%
- FC(F)(F)c1ccc(CNc2nc(-c3ccccc3C(F)(F)F)nc3ccccc23)cc1 — lower, -15.6%
- O=C(Nc1ccc2c(c1)OCCO2)Nc1nnc(-c2ccncc2)s1 — higher, 0.914%
- O=C(NCCc1nc2ccccc2[nH]1)C1CCCCC1 — higher, -2.79%
- COc1ccc(Nc2nc(C#N)nc(NC3CCCC3)n2)cc1 — higher, 12.4%
- N#Cc1ncc(C(=O)OCC(=O)NC2C3CC4CC(C3)CC2C4)cn1 (stereo not given) — higher, 8.98%
- Cc1noc(C)c1-c1ccc2ncnc(NCc3cccc(-c4ccccc4)c3)c2c1 — higher, -1.14%
- CCOc1ccccc1-c1nnc2n1N=C(c1ccc(OC)c(OC)c1)CS2 — higher, 1.1%
- NC[C@@H](O)c1ccc(O)c(O)c1 — lower, -28.6%
- Cc1cccc(CNc2ccnc(-c3ccccc3C)n2)c1 — higher, 22.3%
- CNc1oc(-c2cccc3cnccc23)nc1C#N — lower, -9.88%
- COc1ccc(C2c3c(nc(C)[nH]c3=O)Oc3ccc4ccccc4c32)cc1OC (stereo not given) — higher, 5.91%
